Results filed as inconclusive are left out. Entries that show only a call come without a potency. Values without a mark were called inactive. The source made the active and inactive calls. The call rests on the fitted dose curve; in most records, active means well fitted inhibition curve with a large enough effect; inconclusive means small, poorly fitted or top-dose-only effect; inactive means flat fitted curve, though single readings scatter.

Potency and activity change, negative = inhibition data for 38 molecules are collected here from PubChem BioAssay (NCATS).

Calcium and integrin-binding protein 1 (Homo sapiens), sequence (Q99828 whole entry, looked up): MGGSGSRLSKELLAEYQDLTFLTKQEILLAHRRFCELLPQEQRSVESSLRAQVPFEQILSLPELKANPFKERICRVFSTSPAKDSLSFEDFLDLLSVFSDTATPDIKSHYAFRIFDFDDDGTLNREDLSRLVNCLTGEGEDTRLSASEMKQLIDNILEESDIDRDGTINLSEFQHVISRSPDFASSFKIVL

In the test the target is Calcium and integrin-binding protein 1 (Homo sapiens) (UniProt Q99828). Put plainly: Primary qHTS for Identification of Calcium Integrin Binding Protein 1 (CIB1) Competitor (AID 1508620). Further: top concentration of the series differs between compounds. The following applies: CIB1-GST / FITC-alphaIIb peptide fluorescence polarization; series mostly up to 114 µM. The method in brief:
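Fluorescence polarization competition: GST-tagged CIB1 (1 uM final) preincubated with compound 15 min at room temperature, then FITC-labelled alphaIIb peptide (100 nM final) added. After 15 min at room temperature, polarization read at Ex 480/Em 540.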
For the molecule `CCNC1(C(N)=O)CN(c2nc(C)nc3c(-c4ccc(Cl)cc4)c(-c4ccccc4Cl)nn23)C1`, the Potency entry was “inactive”.

On to `CC(C)C[C@@H](C(=O)N[C@@H](Cc1ccc(OCc2ccccc2)cc1)C(=O)NC(C)(C)C)N(C)Cc1ccc(C(C)(C)C)cc1`, for which the Potency result was “inactive”.

With `Cc1cc(Nc2nc(-c3ccccc3)nc3ccccc23)n[nH]1`, the Potency result is “inactive”.

Consider `Nc1nc2c(cnn2CCCc2ccc(O)cc2)c2nc(-c3ccco3)nn12`, for which the Potency result was “inactive”.

With `COc1ccc(N(C(=O)Nc2c(C)cccc2C)c2cc(Nc3ccc(N4CCN(C)CC4)cc3)ncn2)c(OC)c1`, the Potency result was “inactive”.

As to `Cc1[nH]c2ccccc2c1CCNC(=O)c1cccs1`, the Potency entry is “inactive”.

`C=C1CO[C@@]2(O[C@H]3CC4C5CC=C6C[C@@H](O)C[C@@H](O[C@@H]7OC[C@H](O)[C@H](O[C@@H]8OC[C@@H](O)[C@H](O)[C@H]8O)[C@H]7O[C@@H]7O[C@@H](C)[C@H](OC(C)=O)[C@@H](OC(C)=O)[C@H]7OC(C)=O)[C@]6(C)C5CC[C@]4(C)[C@@H]3[C@@H]2C)[C@@H](O)[C@H]1OC1OC(C)C(O)C(O)C1O` (stereo partly drawn): the activity change, negative = inhibition was -5.12% [at 12.4 µM].

For the molecule `CN1CCN(C(=O)CN[C@@H]2C[C@H]2c2ccc(OCc3ccccc3)cc2)CC1`, the Potency entry is “inactive”.

Regarding `Cn1nc(-c2ccc(C(F)(F)F)cc2)nc2c(=O)n(C)c(=O)nc1-2`, the Potency entry is “inactive”.

For `COC(=O)c1cc(Br)cnc1N1CCC(NC2CCCCC2)C(O)C1` (stereo not drawn), the Potency entry was “inactive”.

`O=C(O)c1cccc(-c2ccc(-c3cn(C(=O)N4CCCCC4Cc4ccccc4)nn3)cc2)c1` (stereo not drawn): the Potency entry is “inactive”.

Regarding `CC(=O)OC1CC2(C)C(CCC(C)C23Cc2c(O)cc(CO)c(C=O)c2O3)C(C)(C)C1O` (stereo not drawn), the Potency entry was “inactive”.

On to `C=CC(C)(O)CC/C=C(/C)COC(=O)C(C)C1CCC(C)(C=C)O1` (stereo not drawn), for which the Potency entry was “inactive”.

As to `O=C(NCCCn1ccnc1)c1cc(-c2ccco2)on1`, the Potency entry was “inactive”.

As for `Cc1cc(CS(=O)(=O)c2ccccc2)cc(OCc2ccc(CN3CCCC3CO)cc2)c1` (stereo not drawn), the Potency entry was “inactive”.

On to `C=C1CC[C@@H](O)[C@]2(C)CC[C@H]3C(=C)C(=O)O[C@@H]3[C@@H]12`, for which the Potency result was “inactive”.

In the case of `Cc1cccc(N2CCN(C(=O)c3cc(S(=O)(=O)N(C)C)ccc3N3CCCC3)CC2)c1C`, the Potency entry is “inactive”.

As to `COc1ccccc1N1CCN(CC[C@@](C)(C(=O)C2CCCCC2)c2ccccc2)CC1`, the Potency entry is “inactive”.

On to `CC(=O)C1=CCC2C3CC=C4CC(O)CC(O)C4(C)C3C(O)CC12C` (stereo not drawn), for which the Potency result is “inactive”.

Consider `CCNC(=O)Nc1ccc(-c2nc3c(c(N4CCOCC4C)n2)CCN(C2COC2)C3)cc1` (stereo not drawn), for which the Potency result was “inactive”.

Take `O=c1cc(N2CCOCC2)nc2c3ccccc3ccn12`: the Potency result was “inactive”.

Take `C=C(C(=O)OC)[C@@H]1CC=C2C=CC(=O)[C@H](C)[C@@]2(C)C1`: the Potency entry is “inactive”.

Consider `CCc1cc2c(cc1CC)CC(NCC(O)c1ccc(O)c3[nH]c(=O)ccc13)C2` (stereo not drawn), for which the Potency entry is “inactive”.

With `NC(=O)N1CCC(CC(=O)N2CCC(C3c4ncc(Br)cc4CCc4cc(Cl)cc(Br)c43)CC2)CC1` (stereo not drawn), the Potency result is “inactive”.

Turning to `CC(=O)Nc1cccc(-c2csc(Nc3cc(C)ccn3)n2)c1`, the Potency entry is “inactive”.

Regarding `C/C=C/C1=CC2=C(CO1)C(=O)C(C)(OC(=O)c1c(C)cc(O)cc1OC)C(O)C2` (stereo not drawn), the Potency result is “inactive”.

Regarding `Cc1ccc(OC[C@H](O)[C@H](C)NC(C)C)c2c1CCC2`, the Potency entry was “inactive”.

Consider `CC(C)(F)CC(NC(c1ccc(-c2ccc(S(C)(=O)=O)cc2)cc1)C(F)(F)F)C(=O)NC1(C#N)CC1` (stereo not drawn), for which the Potency result was “inactive”.

Turning to `C[C@@H](NC(=O)C(=O)c1c[nH]c2ccc([N+](=O)[O-])cc12)c1ccccc1`, the Potency entry was “inactive”.

For `Cc1nc(-c2cn3c(n2)-c2ccc(-c4cnn(C(C)(C)C(N)=O)c4)cc2OCC3)n(C(C)C)n1`, the Potency result is “inactive”.

As for `C=C1C(=O)OC2CC(C)C(CCC(C)=O)=CCC12` (stereo not drawn), the Potency entry was “inactive”.

For the molecule `Cc1ccnc(NC(=O)C(C)c2cccc(C(=O)c3ccccc3)c2)c1` (stereo not drawn), the Potency entry is “inactive”.

With `C[C@H]1CO[C@@H]2Cn3cc(C(=O)NCc4ccc(F)cc4F)c(=O)c(O)c3C(=O)N12`, the Potency result is “inactive”.

As to `O=C(Nc1ccc(Cl)cc1)c1ccccc1NCc1ccncc1`, the Potency result was “inactive”.

For `NS(=O)(=O)Nc1ncnc(OCCOc2ncc(Br)cn2)c1-c1ccc(Br)cc1`, the Potency result is “inactive”.

For the molecule `CC(C)c1noc(C2CCN(c3ncnc(Nc4ccc(S(C)(=O)=O)cc4F)c3[N+](=O)[O-])CC2)n1`, the Potency entry was “inactive”.

As to `CS(=O)(=O)Nc1ccc2oc3c(OC(F)F)ccc(C(=O)Nc4c(Cl)cncc4Cl)c3c2c1`, the Potency result is “inactive”.

For the molecule `COc1cc2c(NC3CCN(C(C)C)CC3)nc(N3CCC(F)(F)CC3)nc2cc1OCCCN1CCCC1`, the Potency result was “inactive”.
